An excerpt weighted towards active compounds, which were near 0.81% of everything screened.
Bcl-2 Bim block – disrupts Bim peptide binding to human Bcl-2. AID 950. inhibition, % at 10 µM. 190,000 tested, 0.06% active. Bead-based flow cytometry, Bim peptide-Bcl-2 binding; in the data active = inhibition above about 40%; inconclusive = no clear call, values can overlap the other calls;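 also: 0% = no compound wells with probe peptide and 100% = reference peptide inhibitor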
Target sequence (P10415 whole entry, looked up): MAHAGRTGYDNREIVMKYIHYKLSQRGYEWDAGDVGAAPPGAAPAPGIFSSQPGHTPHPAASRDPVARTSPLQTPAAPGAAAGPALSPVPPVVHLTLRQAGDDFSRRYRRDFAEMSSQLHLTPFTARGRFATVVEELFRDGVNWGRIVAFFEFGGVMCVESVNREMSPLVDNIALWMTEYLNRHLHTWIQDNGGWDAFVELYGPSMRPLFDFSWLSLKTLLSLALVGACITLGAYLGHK
Bim-Bcl-B – disrupts Bim peptide binding to human Bcl-B | Q9HD36 | bead-based flow cytometry | inhibition, % at 10 µM | 190,000 tested, 0.073% active;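 also: 0% = tracer peptide without compound and 100% = reference inhibitor peptide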
Target sequence (Q9HD36 whole entry, looked up): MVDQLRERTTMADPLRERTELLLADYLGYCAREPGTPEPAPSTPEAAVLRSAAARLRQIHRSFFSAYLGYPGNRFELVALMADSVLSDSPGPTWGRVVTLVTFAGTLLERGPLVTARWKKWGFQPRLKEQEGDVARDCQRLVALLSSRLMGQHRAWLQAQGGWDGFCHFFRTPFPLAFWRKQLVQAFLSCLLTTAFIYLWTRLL
Bcl-XL Bim block – disrupts Bim peptide binding to human Bcl-XL; Q07817; bead flow cytometry, fluorescence; inhibition, % at 10 µM; 190,000 tested, 0.04% active
Bcl-xL primary – blocks human Bcl-xL binding to Bim BH3 peptide; 320,000 tested, 0.7% active; Q07817; GST-Bcl-xL / FITC-Bim BH3 peptide fluorescence polarization; inhibition, % at 10.9 µM;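 active = inhibition above the mean of all tested compounds plus 3 SD, cutoff set per campaign, cut at about 30% in these data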;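 also: 0% = DMSO wells and 100% = unlabeled Bim-BH3 peptide competitor; inhibitors lower millipolarization by displacing the labeled peptide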
Bim-Bfl-1 – inhibitors of Bim-Bfl-1 interaction, human; Q16548; Bead-based flow cytometry, Bim-Bfl-1 binding inhibition; inhibition, % at 10 µM; 190,000 tested, 0.12% active;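 also: 0% = wells without compound plus tracer and 100% = blocker peptide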
Bim-Bcl-W – disrupts Bim peptide binding to human Bcl-W | Q92843 | bead-based flow cytometry | inhibition, % at 10 µM | 190,000 tested, 0.02% active;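 also: 0% = bound tracer without compound and 100% = peptide blocker; higher means less fluorescent Bim peptide bound to Bcl-W beads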
Target sequence (Q92843 whole entry, looked up): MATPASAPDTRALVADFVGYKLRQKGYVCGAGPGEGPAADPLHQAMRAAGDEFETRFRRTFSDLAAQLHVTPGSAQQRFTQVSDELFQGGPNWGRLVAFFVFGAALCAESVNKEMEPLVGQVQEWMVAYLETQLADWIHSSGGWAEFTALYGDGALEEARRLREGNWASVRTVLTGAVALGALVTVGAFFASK
Starred values were filed as active, the others as inactive; u = inconclusive; x = no result shown; + = active, no number. Rule as the data show it, unless noted: active = inhibition above about 40%.

SMILES	Bcl-2 Bim block	Bim-Bcl-B	Bcl-XL Bim block	Bcl-xL primary	Bim-Bfl-1	Bim-Bcl-W
O=C1NC(=O)C2(CCCCCCCCCCC2)N1	x	x	x	3.7	x	x
CCn1nnc(NC(=O)c2ccco2)n1	x	x	x	-1.1	x	x
O=C(c1cc(F)ccc1F)C1CCCN(C(=O)CCc2cnccn2)C1 (configuration not stated)	-2.0	-3.0	-2.0	-2.3	-6.0	0.0
CC1(C)CC(OC(=O)c2ccco2)CC(C)(C)N1O	-4.0	-3.0	-4.0	42.8*	-11.0	-3.0
CC(=O)N1CC=C2C(C#N)=C(N)C(C#N)(C#N)C(C)C2C1 (configuration not stated)	-4.0	-3.0	-2.0	16.5	1.0	-3.0
CSc1nnc(N2C(=O)C(O)=C(C(=O)c3ccco3)C2c2ccccc2F)s1 (configuration not stated)	x	x	x	69.5*	x	x
c1ccc2[nH]c3cc4ncnc4cc3nc2c1	6.0	13.0	19.0	+	6.0	14.0
CC(=O)Nc1ccc2nc3ccccc3nc2c1	x	x	x	59.2*	x	x
O=c1[nH]c(S)c(/C=C2\C=Nc3ccccc32)s1	x	x	x	76.7*	x	x
COc1cccc(NC(=O)COC(=O)c2ccccc2C(=O)N2CCN(c3ccccc3)CC2)c1	-3.0	-4.0	0.0	48.5*	-4.0	0.0
Oc1nc(Nc2ccc(F)cc2)sc1/C=C1\C=Nc2ccccc21	x	x	x	-8.8	x	x
Cc1sc2nc(COC(=O)c3cccc(S(=O)(=O)N(C)c4ccccc4)c3)[nH]c(=O)c2c1C	-1.0	-3.0	0.0	38.9*	0.0	0.0
Cc1ccccc1-c1ccc(/C=C2/SC(N3CCOCC3)=NC2=O)o1	x	x	x	22.7	x	x
O=C(NC(Cc1ccccc1)C(=O)O)/C(=C/c1ccco1)NC(=O)c1cccc(Br)c1 (configuration not stated)	0.0	0.0	0.0	36.7*	0.0	-1.0
CN1CC=C2C(C#N)=C(N)C(C#N)(C#N)C(c3cccc(Cl)c3Cl)C2C1 (configuration not stated)	-2.0	29.0	-2.0	83.4*	-1.0	0.0
COc1ccc(C2CC(=O)C(C=NCCCO)=C(O)C2)cc1 (configuration not stated)	x	x	x	63.8*	x	x
Cn1c(=O)c(NCCc2ccccc2)c2c3c(cccc31)C(=O)c1ccccc1-2	-5.0	-14.0	1.0	+	-13.0	4.0
COc1ccccc1CNC(=O)Cn1nc(C)c([N+](=O)[O-])c1C	x	x	x	3.5	x	x
O=C(NCc1cccc(Cl)c1)c1cnccn1	-13.0	-7.0	-7.0	44.6*	-18.0	-1.0
COc1ccc(C(=O)CN2C(=O)NC3(CCc4ccccc43)C2=O)cc1 (configuration not stated)	x	x	x	5.3	x	x
COc1ccc(OC)c(C2=C/C(=C/c3ccccn3)C(=O)O2)c1	0.0	-2.0	-2.0	31.1*	7.0	-5.0
COc1ccc(NS(=O)(=O)c2ccc(OCC(=O)N3CCOCC3)cc2)cc1Cl	x	x	x	4.0	x	x
O=C(CNCC1CCCCC1)Nc1ccc(OC(F)(F)F)cc1	3.0	0.0	3.0	2.9	-3.0	1.0
C=CCn1c(=O)[nH]c2nc3cc(N=CN(C)C)c(C)cc3nc2c1=O	x	x	x	+	x	x
NC(=O)c1ccsc1NC(=O)COc1ccccc1	-5.0	-4.0	-2.0	47.4*	-7.0	1.0
SMILES	Bcl-2 Bim block	Bim-Bcl-B	Bcl-XL Bim block	Bcl-xL primary	Bim-Bfl-1	Bim-Bcl-W
COc1cc(/C=C2\CCCc3c2nc2ccccc2c3C(=O)O)cc(OC)c1O	x	x	x	14.9	x	x
Cc1cc(-n2c(C)cc(C(=O)CSc3nncn3C(C)C)c2C)no1	x	x	x	-6.5	x	x
CCOC(=O)CC1=C(C(=O)OCC)C(c2ccc(OC)cc2OC)C(C#N)=C(N)O1 (configuration not stated)	-5.0	-6.0	-1.0	39.4*	-4.0	-3.0
Cc1cc(C)c(S(=O)(=O)/N=C2/C=C(SCC(=O)O)C(=O)c3ccccc32)cc1C	12.0	-12.0	0.0	x	56.0*	18.0
COc1ccc(C(=O)/C=C/Nc2cccc(O)c2)cc1	1.0	-4.0	-3.0	45.5*	-2.0	2.0
CC(=O)Nc1ccc(NC(=O)C(C)OC(=O)c2c(NC(C)=O)sc(C)c2C)cc1 (configuration not stated)	x	x	x	-2.8	x	x
CC(/C=C1\SC(=Nc2cccnc2)NC1=O)=C\c1ccccc1	x	x	x	-5.2	x	x
COc1ccc(C(=O)c2sc(Nc3ccccc3)c(C(=O)Nc3ccc(OC)c(OC)c3)c2N)cc1	-13.0	-11.0	-9.0	62.7*	-19.0	-1.0
Nc1nc(Cl)cc(NCCc2ccccc2)n1	-4.0	-5.0	-3.0	3.3	-7.0	-3.0
N#CC(C#N)=C(N)CSc1cccc[n+]1[O-]	-2.0	-2.0	0.0	30.4*	-9.0	0.0
N#CC1=C(S)N(c2ccc(F)cc2)C(c2cccs2)NC1=O (configuration not stated)	1.0	0.0	-1.0	x	0.0	0.0
CCCOc1ccc(-c2cc(C(=O)NCC3CCCO3)c3ccccc3n2)cc1 (configuration not stated)	0.0	0.0	0.0	0.4	-2.0	0.0
O=C(Nc1cccc(C(F)(F)F)c1)c1cccc(NS(=O)(=O)c2ccc(O)c(C(=O)O)c2)c1	x	x	x	6.2	x	x
COc1ccc(OC)c(NC(=S)NCc2cccs2)c1	1.0	-5.0	-4.0	6.0	-1.0	-3.0
C=CCOc1ccc(/C=C2\SC(=Nc3cccnc3)NC2=O)cc1	x	x	x	63.8*	x	x
COc1ccccc1C(=O)Nc1ccnn1C1CCN(C(=O)C2CCOC2)CC1 (configuration not stated)	x	x	x	6.1	x	x
CC1CC(=O)c2c(cc3c(-c4c(O)cc(O)c5c(O)c6c(cc45)OC(C)CC6=O)c(O)cc(O)c3c2O)O1 (configuration not stated)	0.0	-5.0	-2.0	44.4*	0.0	2.0
Nc1[nH]c(=O)nc(Nc2ccccc2)c1N=O	x	x	x	0.4	x	x
COc1ccccc1CNCC(=O)Nc1ccc(N(C)C)cc1	x	x	x	70.6*	x	x
CN(C)c1ccc(/C=N/N(CCO)C2=NS(=O)(=O)c3ccccc32)cc1	x	x	x	+	x	x
N#CC12COC3(CCCCC3C1(C#N)C#N)OC2=N (configuration not stated)	x	x	x	63.3*	x	x
CCOC(=O)c1cc(-c2ccc(OC)cc2)nc2c1c(C)nn2CCC(N)=S	-1.0	-8.0	-5.0	5.8	-2.0	-3.0
COc1cccc(CC(NC(C)=O)C(=O)NC2CCN(C(=O)C3CC3)CC2)c1OC (configuration not stated)	0.0	0.0	0.0	-6.5	-2.0	-2.0
O=C(COC(=O)c1ccccc1C(=O)N1CCN(c2ccccc2)CC1)Nc1ccc(F)cc1	-14.0	-13.0	-13.0	53.8*	-14.0	-3.0
COc1ccccc1C(=O)N=Nc1c(O)[nH]c2ccc([N+](=O)[O-])cc12	17.0	24.0	44.0*	x	9.0	27.0
CC(CN1CCOCC1)OC(=O)c1ccccc1Cl (configuration not stated)	x	x	x	1.9	x	x
Cc1ccc(C2C(C(=O)c3ccco3)=C(O)C(=O)N2c2nnc(C)s2)cc1 (configuration not stated)	-6.0	-1.0	-5.0	30.6*	-6.0	1.0
